Screening data from PubChem.
MPTP block: permeability transition pore inhibition | isolated mouse mitochondria, Ca2+ swelling absorbance, 30 min | inhibition, % at 10 µM | 1.4% of 360,000 active;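 active = inhibition of 50% or more, scaled per plate between neutral and stimulator controls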;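 also: 0% = DMSO wells given calcium and 100% = 1 mM EGTA wells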
CRFR2-BP ag: CRF-BP/CRF-R2 complex agonism; AID 588473; activation, % at 13.2 µM; HEK293 CRF-R2/CRF-BP, calcium dye fluorescence (FLIPR); percent of saturating CRF peptide response; 0.46% of 350,000 active;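 active = activation of at least 50%, plus an integration ratio under a set limit after plate pattern correction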;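 also: plate controls were neutral control wells without compound for no effect and CRF at EC100 for full effect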
TMEM16A act: mouse TMEM16A channel activation, primary screen; Q8BHY3; HEK293 TMEM16A/YFP-H148Q/I152L, iodide quench fluorescence; active compounds read low; B-score at 10 µM; 0.3% of 340,000 active;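 active = fluorescence-ratio B-score plate-corrected deviation score at least 3 library SD below zero, with starting fluorescence score within 5 deviations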;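 also: channel opened by trigger with iodide after compound preincubation; score built on the fluorescence ratio of max minus min over baseline; more negative score means more quench and so TMEM16A activation or potentiation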
Target sequence (Q8BHY3 whole entry, looked up): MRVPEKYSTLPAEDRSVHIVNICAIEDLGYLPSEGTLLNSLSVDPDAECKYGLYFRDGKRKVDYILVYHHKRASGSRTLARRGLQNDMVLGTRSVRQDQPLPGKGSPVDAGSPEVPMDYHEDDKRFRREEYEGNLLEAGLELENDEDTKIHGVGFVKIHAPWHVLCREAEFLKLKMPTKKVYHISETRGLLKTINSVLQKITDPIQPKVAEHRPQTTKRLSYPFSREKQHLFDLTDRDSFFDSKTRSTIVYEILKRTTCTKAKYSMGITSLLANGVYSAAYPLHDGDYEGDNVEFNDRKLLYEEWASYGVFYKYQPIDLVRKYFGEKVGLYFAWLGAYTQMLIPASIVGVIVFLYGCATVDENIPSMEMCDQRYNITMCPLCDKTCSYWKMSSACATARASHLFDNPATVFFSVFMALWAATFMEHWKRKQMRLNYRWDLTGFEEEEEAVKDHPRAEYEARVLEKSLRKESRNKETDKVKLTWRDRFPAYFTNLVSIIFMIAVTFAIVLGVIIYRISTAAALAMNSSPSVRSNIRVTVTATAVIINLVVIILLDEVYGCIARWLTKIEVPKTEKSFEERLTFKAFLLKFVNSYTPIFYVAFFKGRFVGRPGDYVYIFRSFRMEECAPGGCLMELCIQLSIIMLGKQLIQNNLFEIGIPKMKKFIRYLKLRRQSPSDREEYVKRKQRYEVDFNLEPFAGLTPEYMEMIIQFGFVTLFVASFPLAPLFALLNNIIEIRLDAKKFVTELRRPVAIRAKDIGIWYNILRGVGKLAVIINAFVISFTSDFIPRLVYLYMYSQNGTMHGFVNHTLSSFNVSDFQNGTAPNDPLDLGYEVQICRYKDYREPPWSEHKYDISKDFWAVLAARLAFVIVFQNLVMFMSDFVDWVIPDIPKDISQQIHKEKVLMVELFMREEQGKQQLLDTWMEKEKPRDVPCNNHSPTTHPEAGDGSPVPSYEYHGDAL
GRIN3A LBD mod: modulators (binders) of human NR3A ligand-binding domain | NR3A LBD differential scanning fluorimetry, Tm shift; 0% = protein alone, 100% = glycine-bound protein | Tm shift relative to glycine control, % at 25 µM | 2.5% of 340,000 active | AID 1259313;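 active = melting temperature shift of at least 10% of the positive control shift, at one fixed dose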
CRFR2-BP antag: blocks CRF-induced signaling of the CRF-BP/CRF-R2 complex; HEK293 CRF-R2/CRF-BP, CRF-induced calcium fluorescence; inhibition, % at 11.8 µM; 0.59% of 350,000 active;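 active = inhibition of the ligand-induced calcium signal above about 50% at the single tested concentration, limit read from the data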
TMEM16A inh: inhibitors of mouse TMEM16A calcium-activated chloride channel. Q8BHY3. HEK293 TMEM16A/YFP iodide influx fluorescence, ionomycin. normalized B-score (activity score, 25-100; higher = stronger inhibition) at 10 µM. 1.2% of 310,000 active. AID 588511;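 active = ratio plate-corrected score three or more library SD toward inhibition, starting fluorescence score within five deviations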;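 also: score derived from kinetic fluorescence span divided by baseline fluorescence per well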
An asterisk follows results filed as active; i = inactive; . = no result shown. Rows were chosen to be rich in hits. Some 5.1% of all compounds tested hit in one or more screens of this group.

SMILES	MPTP block	CRFR2-BP ag	TMEM16A act	GRIN3A LBD mod	CRFR2-BP antag	TMEM16A inh
Cc1ccc(-c2nc3c(c(=O)[nH]c(=O)n3CC(C)C)n2CC(C)C)cc1[N+](=O)[O-]	-1	-5	-4.6*	-3	-33	i
N#C/C(=C\c1c[nH]c2ccc(Br)cc12)c1ccccn1	1	0	i	22*	-3	i
CCOC(=O)c1[nH]c(C)c(C(=O)OCC(=O)NC(C)c2ccc(F)cc2)c1C (stereo unspecified)	0	1	i	0	6	.
CN(C(=S)Nc1ccc(Oc2ccccc2)cc1)C1CCCCC1	46	0	i	-30	9	i
COc1ccc(CN(C(=O)c2snc(C(N)=O)c2N)C(C(=O)NC2CCCC2)c2cc(OC)ccc2OC)cc1 (stereo unspecified)	0	2	i	-3	-14	i
NS(=O)(=O)c1ccc(NC(=O)Nc2cccc(Cl)c2)cc1	2	-1	i	33*	-5	i
CCOC(=O)/C(=C\c1cccnc1)C(=O)c1cc(C(C)=O)c(Nc2ccccc2)s1	-10	1	-11*	4	25	25*
CCOc1ccc(C(=O)Nc2cnn(Cc3ccc(Cl)c(Cl)c3)c2)cc1	-5	5	i	2	73*	i
Cc1ccc(C(=O)N2CCOCC2)cc1S(=O)(=O)N1CCCCC1	0	2	i	-1	4	i
CCCCN(C(=O)c1ccc(S(=O)(=O)N2CCCC2)cc1)C1CCS(=O)(=O)C1 (stereo unspecified)	-2	0	i	1	5	i
CCOC(=O)N1CCN(C(=O)CSc2nnc(-c3ccc(C(C)(C)C)cc3)o2)CC1	2	-2	i	-1	89*	i
CC(=O)NC12CC3CC(C1)CC(C(=O)N1CCN(S(=O)(=O)c4cccc(C(F)(F)F)c4)CC1)(C3)C2	-1	-1	i	2	6	i
COc1cc(NC(=O)C/C(C)=N/NC(=O)C2CCCCC2)c(OC)cc1Cl	0	-1	i	-1	2	i
Cc1nc(SCc2nc3ccc(Cl)cc3[nH]2)c2oc3ccccc3c2n1	37	2	i	-3	2	.
COc1cccc(/C=N/NC(=O)CCCC(=O)Nc2ccc(Br)cc2)c1	0	0	i	20*	-31	i
O=C(Nc1ccc2c(c1)OCCO2)C(c1ccccc1)n1c(=O)c(-c2cc3ccccc3[nH]2)nc2ccccc21 (stereo unspecified)	4	.	.	.	.	.
Cc1nnc(SCC(=O)N2CCN(S(=O)(=O)c3ccc(Cl)cc3)CC2)n(N)c1=O	-7	1	-17*	-2	7	i
CC(OC(=O)c1ccccc1)C(=O)NCc1ccco1 (stereo unspecified)	0	1	i	2	7	.
Cc1nc2ccccc2n1CC(O)COC1CCCCC1 (stereo unspecified)	0	-2	i	-1	53*	i
CC(NC(=O)CSc1nc2c(c(C(F)(F)F)n1)CCc1ccccc1-2)c1ccccc1 (stereo unspecified)	2	-1	i	-14	-14	100*
NC(=O)c1ccsc1NC(=O)COC(=O)Cc1c[nH]c2ccccc12	0	0	i	26*	-11	i
O=C(CSc1ccc(-c2ccc(Cl)cc2)nn1)NC1CCCC1	0	1	i	-1	-6	i
O=C(CSC1=NS(=O)(=O)c2ccccc21)Nc1ccccc1	-1	0	i	-2	-21	i
CCC(C)c1ccc(OCc2ccc(C(=O)O)o2)cc1 (stereo unspecified)	-1	-1	i	-1	8	i
COc1cccc(-c2noc(N)c2C#N)c1	-2	1	i	1	7	i
O=C(O)c1ccc(/C=N/N2CCN(Cc3cccc4ccccc34)CC2)cc1	-1	7	i	192*	22	i
O=C(Nc1ccc2ccccc2c1)c1cccc([N+](=O)[O-])c1	1	1	i	30*	12	i
Cc1c(N(C)S(=O)(=O)c2cc(C(=O)N3CCCC3)ccc2Cl)c(=O)n(-c2ccccc2)n1C	-2	2	i	0	12	i
